Giardia killer: kills Giardia lamblia. activity change, % at 7.66 µM, hits read low. 340,000 tested, 0.15% active. Giardia lamblia trophozoite viability. AID 540267; in the data active = activity change below about -80%; inconclusive = between about -30% and that limit;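 also: parasites exposed to compound for two days anaerobically before the ATP read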
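Media and compound were dispensed first, then trophozoites at 100 cells/well; plates sat 48 hrs at 37 deg C without oxygen before ATP luminescence reagent was added and read after 15-30 min at room temperature.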
DT40 TDP1 no CPT: qHTS for Inhibitors of human tyrosyl-DNA phosphodiesterase 1 (TDP1): qHTS in cells in absence of CPT; AID 686978, 2013; 420,000 tested, 15% active; Potency, µM (highest dose often 46.2 µM), without a hit: at the top dose activity change, negative = growth inhibition, most hits filed as inhibitors; DT40 Tdp1-/- hTDP1 cells, no CPT, ATP luminescence, 48 h; also: potency is read from the fitted curve at half-maximal effect; nearly all actives have a fitted effect of over 55% in size
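Growth kinetics read by CellTiter-Glo luminescence after ≥48 hr at 37 °C. Cells: DT40 Tdp1-/- stably carrying human TDP1, 400 per well, compound exposure in the absence of CPT (DMSO vehicle).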
ELG1 DNA repair: blocks ELG1-dependent DNA repair in HEK293T cells; HEK293T ELG1-luciferase reporter, luminescence, 16 h; DNA damage induced by 5-fluorouridine; Potency, µM (series often up to 46.1 µM), inactives show at the highest dose activity change, negative = inhibition, most hits filed as inhibitors; 330,000 tested, 2.3% active; also: potency is read from the fitted curve at half-maximal effect; nearly all actives have a fitted effect of over 55% in size
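HEK293T cells expressing luciferase-tagged ELG1 (2,000/well) received 5-Fluorouridine plus compound or DMSO for 16 hr at 37 °C. Luciferase was read by ONE-Glo luminescence after 30 min at room temperature.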
TDP1 inh: inhibitors of human tyrosyl-DNA phosphodiesterase TDP1; recombinant TDP1, AlphaScreen DNA substrate cleavage; 350,000 tested, 0.28% active; Q9NUW8; Potency, µM (highest dose often 130 µM), for inactives: at the top dose activity change, negative = inhibition, usual class: inhibitors; also: potency is read from the fitted curve at half-maximal effect; nearly all actives have a fitted effect of over 40% in size
Target sequence (Q9NUW8 whole entry, looked up): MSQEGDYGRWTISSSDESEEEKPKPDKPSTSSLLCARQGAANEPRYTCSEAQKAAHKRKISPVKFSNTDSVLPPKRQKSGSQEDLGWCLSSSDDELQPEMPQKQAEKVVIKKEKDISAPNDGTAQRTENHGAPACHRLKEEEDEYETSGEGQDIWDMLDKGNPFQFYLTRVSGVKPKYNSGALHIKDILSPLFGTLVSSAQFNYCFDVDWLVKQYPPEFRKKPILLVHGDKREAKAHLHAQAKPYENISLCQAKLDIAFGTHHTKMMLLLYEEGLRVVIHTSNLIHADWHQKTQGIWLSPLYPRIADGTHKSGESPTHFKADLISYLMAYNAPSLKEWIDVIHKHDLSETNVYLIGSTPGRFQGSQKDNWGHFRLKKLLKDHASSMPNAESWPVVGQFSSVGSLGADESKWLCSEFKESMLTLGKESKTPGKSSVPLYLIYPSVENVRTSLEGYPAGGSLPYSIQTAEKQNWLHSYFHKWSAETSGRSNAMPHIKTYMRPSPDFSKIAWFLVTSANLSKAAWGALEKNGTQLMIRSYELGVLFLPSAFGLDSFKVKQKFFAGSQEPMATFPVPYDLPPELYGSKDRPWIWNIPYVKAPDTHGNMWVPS
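Compounds were preincubated with Tdp1 (1 nM final) for 15 min at room temperature before substrate (15 nM final) started a 5 min reaction; beads (10 ug/ml final) were then added for 10 min before AlphaScreen detection.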
DT40 TDP1 CPT: growth inhibition of DT40 Tdp1-/-;hTDP1 cells with camptothecin (screen for TDP1 inhibitors) | 420,000 tested, 12% active | chicken DT40 Tdp1-/-;hTDP1 cells + 20 nM CPT, ATP luminescence, 48 h | Potency, µM (titrated, usually from 46.2 µM), inactives show top-dose activity change, negative = growth inhibition, actives largely listed as inhibitors; also: potency is read from the fitted curve at half-maximal effect; nearly all actives have a fitted effect of over 55% in size
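Cell growth measured by CellTiter-Glo luminescence after a minimum 48 h, 37 C compound exposure with 20 nM CPT in Tdp1-knockout DT40 cells stably expressing hTDP1, seeded 400/well; qHTS titration format.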
IL1B secr inh: inhibitors of inflammasome signaling (IL-1 beta secretion) | THP-1 LPS/ATP IL-1B secretion, AlphaLISA, 16 h; hits give low values | activity change, % at 57.5 µM | 360,000 tested, 4.7% active | AID 743279; in the data active = activity change below about -50%; inconclusive = mostly about -30% to -49%
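THP-1 cells pretreated 1 hr with compounds (up to 57.5 uM final), then stimulated with LPS (250 ng/mL final) plus ATP (1.25 mM final); secreted IL-1B measured by AlphaLISA after 16 hr, decreased signal indicating inhibition.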
The depositor's hits bear a star; [ ] = dose if it differs, or a comment. Compounds with a hit are over-represented: about 19% of the library has one in this group of screens. Unless noted, calls follow the shape of the dose curve; as a rule, active = well fitted curve in the direction sought with a large enough effect; inconclusive = small, poorly fitted or top-dose-only effect, or another doubt; inactive = no such curve, though single readings can be large; an effect the other way counts as inactive or inconclusive. % is scaled to controls: 0 for no effect and ±100 for the full control effect.

Screening OCCC1CN(Cc2ccc(-c3ccco3)cc2)CCN1Cc1ccsc1 (stereo not given) returned Giardia killer 9.6, DT40 TDP1 no CPT inconclusive, ELG1 DNA repair -12.8%, TDP1 inh 5.1%, DT40 TDP1 CPT inconclusive and IL1B secr inh -61.2*.
Screening O=C(CCc1ccccc1)N1CCc2c([nH]c3ccccc23)C1c1ccc(Cl)cc1 (stereo not given) returned DT40 TDP1 no CPT 25.9µM*, TDP1 inh 0.0% and DT40 TDP1 CPT 16.4µM*.
Screening CCOC(=O)C1C(=O)CC(C)(O)C(C(=O)OCC)C1c1ccco1 (stereo not given) returned Giardia killer -10.1, DT40 TDP1 no CPT 20.6µM*, ELG1 DNA repair 7.1%, TDP1 inh 0.0%, DT40 TDP1 CPT 18.4µM* and IL1B secr inh 7.3.
For CS(=O)(=O)NCCCCCCNS(C)(=O)=O the results were Giardia killer 8.3, DT40 TDP1 no CPT 0.8%, ELG1 DNA repair 15.2%, TDP1 inh 0.0%, DT40 TDP1 CPT 1.1% and IL1B secr inh -2.0.
C[C@@]12C(=O)Nc3ccc(Cl)cc3C(=O)N1[C@H]1c3ccccc3OC[C@@H]1[C@@H]2c1ccccc1 was read as Giardia killer 0.1, DT40 TDP1 no CPT inconclusive, ELG1 DNA repair -1.6%, TDP1 inh 0.3%, DT40 TDP1 CPT inconclusive and IL1B secr inh inconclusive.
CCc1ccc(NC(=O)c2sc3nc4n(c(=O)c3c2C)CCC4)cc1 was read as Giardia killer 35.4, DT40 TDP1 no CPT -21.9%, ELG1 DNA repair inconclusive, TDP1 inh 2.2%, DT40 TDP1 CPT -22.2% and IL1B secr inh -3.2.
For O=C(CS(=O)(=O)c1ccc(Cl)cc1)N1CCN(c2ccccc2)CC1 the results were DT40 TDP1 no CPT -25.6%, DT40 TDP1 CPT 0.0% and IL1B secr inh -19.7.
`O=C(C[C@@H]1C/C=C\C[C@H](NC(=O)OCC2c3ccccc3-c3ccccc32)C(=O)OC[C@@H]2CCCN2C1=O)NCCO` gave Giardia killer 9.1, DT40 TDP1 no CPT 10.3µM*, ELG1 DNA repair 22.8%, TDP1 inh inconclusive, DT40 TDP1 CPT 4.61µM* and IL1B secr inh 18.2.
NC(=O)c1ccc(NC(=O)COc2cccc3c2CCNC3=O)cc1 was read as Giardia killer 2.7, DT40 TDP1 no CPT -20.9%, ELG1 DNA repair 9.6%, DT40 TDP1 CPT -1.2% and IL1B secr inh 2.3.
Screening CC(=O)Nc1ccc(NC(=O)c2sc3nc4n(c(=O)c3c2C)CCCCC4)cc1 returned Giardia killer -15.1, DT40 TDP1 no CPT 10.3µM*, ELG1 DNA repair inconclusive, TDP1 inh 2.4%, DT40 TDP1 CPT 11.6µM* and IL1B secr inh -8.2.
O=C(c1ccc2c(c1)[nH]c(=S)n1c3ccccc3nc21)N1CCN(c2cccc(Cl)c2)CC1 was read as Giardia killer 4.7, DT40 TDP1 no CPT 18.4µM*, ELG1 DNA repair -15.2%, TDP1 inh 5.8%, DT40 TDP1 CPT 18.4µM* and IL1B secr inh 11.6.
Screening O=C(COC(=O)c1ncc(Cl)c(Cl)c1Cl)NC1CCCCCC1 returned Giardia killer -6.4, DT40 TDP1 no CPT -3.1%, ELG1 DNA repair 26.8%, TDP1 inh -1.2%, DT40 TDP1 CPT 1.0% and IL1B secr inh -27.5.
`Cn1ccnc1CC(O)(c1ccccc1)c1ccccc1` gave Giardia killer 8.0, DT40 TDP1 no CPT -18.7%, ELG1 DNA repair -2.4%, DT40 TDP1 CPT -20.3% and IL1B secr inh -2.8.
`O=C(Nc1cc(Cl)ccc1Cl)C1(c2cccs2)CCOCC1` gave DT40 TDP1 no CPT 20.6µM*, TDP1 inh 2.6% and DT40 TDP1 CPT 16.4µM*.
`COc1ccc(C2c3ccc4ccccc4c3Oc3ncn(CCN4CCOCC4)c(=N)c32)cc1` (stereo not given) gave Giardia killer -5.7, DT40 TDP1 no CPT inconclusive, ELG1 DNA repair -2.0%, TDP1 inh 6.7%, DT40 TDP1 CPT 23.1µM* and IL1B secr inh -79.4*.
`CN(C)C(=O)CCc1ccc2c3c([nH]c2c1)[C@]1(C)[C@@H](C(=O)N2CCOCC2)C[C@H](CC(=O)NCCC2=CCCCC2)C(=O)N1CC3` gave Giardia killer -9.1, DT40 TDP1 no CPT -24.8%, ELG1 DNA repair -2.0%, TDP1 inh -0.2%[56.1 µM], DT40 TDP1 CPT -9.8% and IL1B secr inh -16.8.
For CC1(C)NC(=O)N(CC(=O)O)C1=O the results were Giardia killer -12.9, DT40 TDP1 no CPT -1.5%, ELG1 DNA repair -1.1%, TDP1 inh 3.6%, DT40 TDP1 CPT 1.2% and IL1B secr inh 0.0.
For Cc1ccc(-c2cc(C(=O)Nc3cccnc3)c3ccccc3n2)o1 the results were Giardia killer 21.5, DT40 TDP1 no CPT inconclusive, ELG1 DNA repair inconclusive, TDP1 inh 9.1%, DT40 TDP1 CPT 16.4µM* and IL1B secr inh 7.7.
CCCCNc1c(-c2ccc(OC)c(SC3CCCCC3)c2)nc2cc(C)ccn12 was read as Giardia killer 7.6, DT40 TDP1 no CPT 14.6µM*, ELG1 DNA repair inconclusive, TDP1 inh 6.0%, DT40 TDP1 CPT 20.6µM* and IL1B secr inh -86.4*.
CCn1c(CN2CCC(C)CC2)nc2cc(NC(=O)COc3ccc(Cl)c(C)c3)ccc21 was read as DT40 TDP1 no CPT 5.17µM*, TDP1 inh 4.7% and DT40 TDP1 CPT 6.51µM*.
Screening COCCCN=C1NN=C(c2cc(C)n(-c3ccccc3F)c2C)CS1 returned Giardia killer 2.8, DT40 TDP1 no CPT 8.2µM*, ELG1 DNA repair inconclusive, TDP1 inh 8.9%, DT40 TDP1 CPT 16.4µM* and IL1B secr inh 16.7.
For COc1cccc(-c2cnc3c(NC=O)cc(-c4ccc(S(C)(=O)=O)cc4)cn23)c1 the results were DT40 TDP1 no CPT 16.4µM*, DT40 TDP1 CPT 18.4µM* and IL1B secr inh 13.5.
Screening C#CCn1c(C2CC(=O)N(c3ccc(OCC)cc3)C2)nc2ccccc21 (stereo not given) returned DT40 TDP1 no CPT inconclusive, TDP1 inh 4.9% and DT40 TDP1 CPT inconclusive.
For Cc1ccc(N2C(=O)C(NC(=O)c3ccccc3)(C(F)(F)F)C3=C2CC(C)(C)CC3=O)cc1 (stereo not given) the results were Giardia killer -0.3, DT40 TDP1 no CPT inconclusive, ELG1 DNA repair -10.6%, TDP1 inh 2.7%, DT40 TDP1 CPT 5.4% and IL1B secr inh 22.1.
Screening CC1(c2ccc3noc(-c4ccccc4)c3c2)OCCO1 returned Giardia killer -4.9, DT40 TDP1 no CPT inconclusive, ELG1 DNA repair inconclusive, TDP1 inh 9.5%, DT40 TDP1 CPT -1.1% and IL1B secr inh inconclusive.
`C=CCN1C(=O)C(=O)N(Cc2nc3ccccc3s2)C1=O` gave Giardia killer 7.1, DT40 TDP1 no CPT -3.9%, ELG1 DNA repair inconclusive, DT40 TDP1 CPT -1.5% and IL1B secr inh 20.9.
Screening O=C(Nc1ccc(Cn2cccn2)cc1)c1ccc(COc2ccccc2Br)cc1 returned Giardia killer 9.4, DT40 TDP1 no CPT 14.6µM*, ELG1 DNA repair -19.8%, TDP1 inh 5.1%, DT40 TDP1 CPT 13µM* and IL1B secr inh -60.1*.
